From PubChem BioAssay (NCATS)
Inconclusive results are not listed. Values without a mark were called inactive. Active and inactive are the calls of the source. Calls follow the shape of the dose curve; as a rule, active = well fitted curve in the direction sought with a large enough effect; inconclusive = small, poorly fitted or top-dose-only effect, or another doubt; inactive = no such curve, though single readings can be large or run the other way.

Assay: qHTS Assay for Identifying Gametocytocidal Compounds (AID 743244);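 as to max response: actives lower the fluorescent signal which means gametocytes are killed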
Conditions: P. falciparum 3D7 stage III-V gametocytes, alamarBlue, 72 h; max response: stronger effect = lower value
Outline: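 Stage III-V P. falciparum 3D7 gametocytes, 20,000 per well, were exposed to compounds for 72 h at 37C, 5% CO2. AlamarBlue was then added for 24 h and viability was read as fluorescence at Ex 525/Em 598 nm.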
% is scaled to controls: 0 for no effect and ±100 for the full control effect; potency is read from the fitted curve at half-maximal effect.

| SMILES | max response [%] | Potency |
| --- | --- | --- |
| CCCc1ncc(C[n+]2ccccc2C)c(N)n1 | 8.25 |  |
| CCCCN1C[C@H](O)[C@@H](O)[C@H](O)[C@H]1CO | 2.05 |  |
| FC(F)(F)C(F)(F)C(F)(F)C(F)(F)C(F)(F)C(F)(F)C(F)(F)C(F)(F)Br | 5.68 |  |
| CN(C)CCOC(c1ccc(Cl)cc1)c1ccccn1 (centres undefined) | 1.88 |  |
| O=C(O)CCNC(=O)c1ccccc1 | 7.27 |  |
| CC(=O)OC[C@H]1O[C@@H](n2ncc(=O)[nH]c2=O)[C@H](OC(C)=O)[C@@H]1OC(C)=O | 13.3 |  |
| COc1cc(C(=S)N2CCOCC2)ccc1O | 19.6 |  |
| Nc1nc(-c2ccccc2)c(Br)c(=O)[nH]1 | -0.157 |  |
| O=C(O)C1(C(=O)O)CCC1.[NH2-].[NH2-].[Pt+2] | -10.4 |  |
| CCCCCCCCNC(C)C(O)c1ccc(SC(C)C)cc1 (centres undefined) |  | 2.51 µM (active) |
| NCc1ccccc1Sc1ccccc1CO | -6.07 |  |
| CN1CCN(CCC(=O)N2c3ccccc3Sc3ccc(C(F)(F)F)cc32)CC1 | 2.75 |  |
| CN1CCc2cccc3c2[C@H]1Cc1ccc(O)c(O)c1-3 |  | 3.98 µM (active) |
| CN1CCN(C2=Nc3ccccc3Sc3ccc(Cl)cc32)CC1 | -0.118 |  |
| CC(C)CCCC(C)N (centres undefined) | 6.57 |  |
| CN1CCN(c2cc3c(cc2F)c(=O)c(C(=O)O)cn3-c2ccc(F)cc2)CC1 | -4.31 |  |
| O=C1c2cccc3c2[C@H](CCC3)CN1[C@@H]1CN2CCC1CC2 | -7.45 |  |
| CCN1/C(=C/C=C/c2sc3ccccc3[n+]2CC)Sc2ccccc21 |  | 1.58 µM (active) |
| Cc1nc(-c2ccc(Cl)cc2)oc1COC(C)(C)C(=O)O | -2.69 |  |
| OC[C@H]1O[C@@H](Oc2ccc(O)cc2)[C@H](O)[C@@H](O)[C@@H]1O | 0.374 |  |

| SMILES | max response [%] | Potency |
| --- | --- | --- |
| CCOC(=O)[C@@](C)(N)Cc1ccc(O)c(O)c1 | 1.03 |  |
| COc1ccc(/C=N/NC(=O)c2ccncc2)cc1OC | -3.84 |  |
| COc1ccc(C(=O)c2ccccc2O)c(O)c1 | 14.9 |  |
| CCN(CC)CCOc1ccc2c(c1)C(=O)c1cc(OCCN(CC)CC)ccc1-2 |  | 12.6 µM (active) |
| COc1ccc(S(=O)(=O)N2c3ccc(Cl)cc3[C@@](O)(c3ccccc3Cl)[C@H]2C(=O)N2CCC[C@@H]2C(N)=O)cc1OC | 20.2 |  |
| c1ccc(CC2=NCCN2)cc1 | -3.06 |  |
| Cl/C(=C\n1cncn1)c1ccc(Cl)cc1Cl | -6.68 |  |
| CC(C)n1c(/C=C/[C@@H](O)C[C@@H](O)CC(=O)O)c(-c2ccc(F)cc2)c2ccccc21 | -9.47 |  |
| CCC1NC(=O)c2cc(S(N)(=O)=O)c(Cl)cc2N1 (centres undefined) | 5.58 |  |
| CC(=O)Oc1ccc(C)cc1 | -2.81 |  |
| NS(=O)(=O)c1ccc(Cl)c(S(N)(=O)=O)c1 | -1.41 |  |
| CCOCCn1c(N2CCCN(C)CC2)nc2ccccc21 | -5.27 |  |
| CC(C)[C@@H]1CC[C@@H](C)CC1=O | -7.98 |  |
| O=C(O)C(Cc1cc(I)c(O)c(I)c1)c1ccccc1 (centres undefined) | -2.86 |  |
| COc1ccccc1N1CCN(CCCCNC(=O)c2ccc(-c3ccc(C(C)=O)cc3)cc2)CC1 | 3.48 |  |
| CCCCCCCCCCCCSCCOCCO | 3.73 |  |
| CCCCNc1ccc(C(=O)OCCOCCOCCOCCOCCOCCOCCOCCOCCOC)cc1 | -1.52 |  |
| CC(=O)Nc1ccc(OC(=O)c2ccccc2OC(C)=O)cc1 | 12.6 |  |
| CC(=O)NC(=O)c1ccccc1O | -9.03 |  |
